FECH block: inhibitors of human ferrochelatase, primary screen, biochemical, purified FECH, Ni-mesoporphyrin absorbance. AID 1671448, 2021. Ferrochelatase, mitochondrial (Homo sapiens), P22830. actives 3.3% (n = 20,000). calls only at 10 µM (by protocol). Ni-mesoporphyrin absorbance 550 nm;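 active = enzyme reaction rate more than 3 SD below the solvent-only control wells on the same plate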;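 note: lower slope than DMSO wells means FECH inhibition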
Target sequence (P22830 whole entry, looked up): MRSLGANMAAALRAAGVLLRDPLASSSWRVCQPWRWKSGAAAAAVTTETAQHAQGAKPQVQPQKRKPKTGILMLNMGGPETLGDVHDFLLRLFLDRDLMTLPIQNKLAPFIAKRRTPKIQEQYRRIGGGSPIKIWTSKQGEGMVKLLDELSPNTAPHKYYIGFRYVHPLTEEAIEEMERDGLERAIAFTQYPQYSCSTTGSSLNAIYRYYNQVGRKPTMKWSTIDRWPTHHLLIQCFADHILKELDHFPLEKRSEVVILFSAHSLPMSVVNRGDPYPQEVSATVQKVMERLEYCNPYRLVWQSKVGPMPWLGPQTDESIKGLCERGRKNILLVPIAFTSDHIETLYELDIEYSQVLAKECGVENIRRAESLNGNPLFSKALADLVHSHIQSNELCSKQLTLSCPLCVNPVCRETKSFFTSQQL
The depositor's hits bear a star; i = inactive; + = active, no number. This is one part of a sample in which hits are shown more often than they occur.

SMILES	FECH block
Cc1cc(C)c2ncn(CCC(C)O)c(=O)c2c1 (centres undefined)	i
Cc1cccc(-c2nc3nc(CN4CCCCC4C)cc(=O)n3[nH]2)c1 (centres undefined)	+
CCn1c(=O)n(Cc2cccc(OC)c2)c(=O)c2cnc(-c3ccc(Cl)cc3)nc21	i
OCCNc1nc(Nc2ccc(SC(F)F)cc2)c2cnn(-c3ccccc3)c2n1	i
NC(=O)C1CCN(C(=O)CN2c3ccc(Br)cc3-c3ccccc3S2(=O)=O)CC1	i
Cc1ccc(Cl)cc1NCc1cc(=O)n2[nH]c(NCc3ccc(F)cc3)nc2n1	i
CN(Cc1ccccc1)Cc1cc(=O)n2[nH]c(-c3ccc(C(C)(C)C)cc3)nc2n1	i
Cc1cc(C)n2nc(CN(C(=O)c3cccc(Cl)c3)c3ccc(F)cc3)nc2n1	i
COc1ccccc1NC(=O)Nc1nc(CC(=O)NCCc2ccccc2)cs1	i
CCCc1c(C)nc2ncnn2c1Sc1ccc(NC(=O)c2cc(OC)cc(OC)c2)cc1	+
CN(C)CCn1ccnc1-c1coc(-c2ccccc2)n1	i
CCc1cc(C(=O)NCc2cccnc2Oc2cccc(C(F)(F)F)c2)no1	i
CC(C)CCNC(=O)CN1c2ccc(Br)cc2-c2ccccc2S1(=O)=O	+
O=C(N[C@H](CO)CC1CCCCC1)c1cc(CN2CCC(O)CC2)on1	i
COc1ccccc1CN1C[C@@H](C(=O)O)C[C@@H](C(=O)NCc2cccnc2)C1	i
COc1ccc(CN2C(=O)O[C@@H]3CN(C(=O)c4ccc[nH]4)C[C@@H]32)cc1OC	i
CCN1C(SCC(=O)Nc2c(C)cccc2C)=NS(=O)(=O)c2ccccc21	+
CCN(C(=O)c1coc(COc2ccc(OC)cc2)n1)[C@H]1COC[C@@H]1O	i
O=C(C(=O)N1CCCn2nc(C(=O)N3CCCC3)cc2C1)c1cccs1	i
Cc1ccccc1CNc1ccnc(C(=O)NCCN2CCOCC2)c1	i
Cc1ccc(Cl)cc1NC(=O)CN1CCN(Cc2cccc(Cl)c2)S1(=O)=O	i
Cc1ccsc1-c1cn(C(CO)Cc2ccc(Cl)cc2)nn1 (centres undefined)	i
CCN(Cc1cccc(C(=O)Nc2ncc(C)s2)c1)[C@H]1COC[C@@H]1O	i
Cc1cccc(CN2CCCN(CC(=O)Nc3ccc(C)cc3C)S2(=O)=O)c1	+
CCCCOc1ccc(S(=O)(=O)N2CCN(c3nc(C)cc(Nc4ccc(C)cc4)n3)CC2)cc1	i
SMILES	FECH block
Cc1ccccc1-c1nc2nc(CNc3ccc(F)cc3)cc(=O)n2[nH]1	+
Cc1cccc(N(Cc2nc3nc(C)cc(C)n3n2)S(=O)(=O)c2ccccc2)c1	i
c1ccc2c(c1)OCC(Cn1ccnc1-c1cnc(N3CCCC3)nc1)O2 (centres undefined)	i
CC(C)CN1CC(C(=O)N2CCC(CO)(Cc3ccccc3)CC2)CC1=O (centres undefined)	i
CCCc1cc(=O)n2[nH]c(CNc3cccc(OC)c3)nc2n1	+
Cc1cc(C)c(CN2CCCN(Cc3ccc(Cl)cc3)S2(=O)=O)c(C)c1	i
COCCNC(=O)C1(C)Cn2c(cc3ccsc32)C(=O)N1Cc1ccccc1 (centres undefined)	i
c1ccc(Cc2nc(CCn3nnc(-c4ccccc4)n3)n[nH]2)cc1	i
CCC(=O)Nc1cc(Cl)ccc1C(=O)N(C)CCCc1c(C)n[nH]c1C	i
O=S(=O)(Cc1ccccc1)NCCn1c(-c2ccccc2)nc2cccnc21	i
CCCC(=O)N(Cc1nc2nc(C)cc(C)n2n1)c1ccc(F)cc1	i
O=C(O)C1(C/C=C/c2ccccc2)CCCN(c2cnc3ccccc3n2)C1 (centres undefined)	i
CCOc1ccccc1NCc1nc2nc(C)c(Cc3ccc(Cl)cc3)c(=O)n2[nH]1	+
CCn1ncc(NC(=O)Cn2ncc3cc(-c4ccccc4C)ccc32)n1	i
CCc1ccccc1NCc1cc(=O)n2[nH]c(-c3ccccc3C)nc2n1	i
Cc1cc(C)cc(S(=O)(=O)NCc2nc3cccnc3n2C2CCCCC2)c1	i
CC1(C)CC(NC(=O)c2nc[nH]c2C(=O)NCc2ccccn2)CC(C)(C)N1	i
CC(C)Cc1ccc(S(=O)(=O)NCc2nc3cccnc3n2Cc2ccccc2)cc1	i
COc1ccc(S(=O)(=O)Nc2cnc(N(CC(C)C)CC(C)C)c(C(=O)O)c2)cc1	+
CNC(=O)c1ccc(OC)c(-n2ccc(C)n2)c1	i
CNC(=O)CC(C)N(C)CC1=Cc2cc(Cl)ccc2OC1 (centres undefined)	i
Cc1cccc(N(CC(=O)NCCN2CCNC2=O)S(C)(=O)=O)c1	+
CC(C)CCNC(=O)C1c2c(n(C)c3ccccc23)SCC(=O)N1CCc1ccc(Cl)cc1 (centres undefined)	i
Cc1nc(C(C)N(C)C(=O)c2ncn[nH]2)c(C)s1 (centres undefined)	i
Cc1ccc(OCC(=O)Nc2cc(C)nn2-c2ncnc3c2cnn3-c2ccc(C)cc2C)cc1	i
SMILES	FECH block
CCc1cc(Sc2ccccc2NC(=O)c2cccc(F)c2)n2ncnc2n1	i
CCc1cc(Sc2ccccc2NC(=O)Cc2cccc(OC)c2)n2nc(C)nc2n1	i
CCOC(=O)c1ccccc1NC(=O)NCCn1c(-c2ccncc2)nc2cccnc21	+
Cc1cc2c(cc1S(=O)(=O)N1CCCC1C(=O)N1CCc3ccccc31)OCC(=O)N2 (centres undefined)	+
COc1ccc(Oc2ccc(C(=O)NCc3ccoc3)cc2)cc1	i
CCc1ccc(NC(=O)Nc2ccc(Sc3cc(CC)nc4nc(C)nn34)cc2)cc1	i
O=C(Cc1cccc(F)c1)NCCn1c(-c2ccccc2)nc2cccnc21	i
OCCNc1nc(Nc2ccccc2)c2cnn(-c3ccccc3)c2n1	i
Cc1ccc(CNC(=O)c2nc[nH]c2C(=O)NCc2ccccc2)o1	i
CCOC(=O)Cn1c(=O)n(-c2ccc(F)cc2)c2nc(-c3ccco3)nc(C(N)=O)c21	i
CCOC(=O)CCc1c(C)nc2nc(CNc3cccc(Cl)c3)[nH]n2c1=O	+
Cc1ccc(NC(=O)C2CCN(S(=O)(=O)c3cc4c(cc3C)NC(=O)CO4)CC2)nc1	+
Cn1c(=O)c(C(=O)Nc2ccc(Oc3ccc(Cl)cc3)cc2)nc2ccccc21	+
Cc1ccc(-c2nc(C)cc(OCC(=O)Nc3ccc(C)c(Cl)c3)n2)cc1	i
CC(C)(C)c1ccc(-n2c(C3CC3)n[nH]c2=O)cc1	i
c1cnc2c(-c3nccn3CCc3cnc[nH]3)cccc2c1	i
NS(=O)(=O)c1ccc(NC(=O)CN2C(=O)c3ccccc3S2(=O)=O)cc1	i
O=C(O)c1c(S(=O)(=O)NCCC2=CCCCC2)sc2c1CCNC2	i
CCOc1ccc(S(=O)(=O)NCc2nc3cccnc3n2Cc2ccccc2OC)cc1	i
CCCC(=O)NC1CC(=O)N(c2ccc(OC)cc2)C1 (centres undefined)	i
CC(C)Oc1cccc(F)c1-c1ccc(N)nc1	i
NS(=O)(=O)c1ccc(CCNC(=O)C2CCN(c3nc4ccccc4n3Cc3ccccc3F)CC2)cc1	i
Clc1ccc(Nc2nc(N3CCC(Cc4ccccc4)CC3)nc3c2cnn3-c2ccccc2)cc1	i
O=S(=O)(NCc1nc2cccnc2n1Cc1ccc(Cl)cc1)c1ccc(F)cc1	i
COc1ccc(Cn2c(CNS(=O)(=O)c3ccccc3)nc3cccnc32)cc1	+
O=C(c1csc(S(=O)(=O)N2CCN(CCOc3ccc(Cl)cc3)CC2)c1)N1CCCC1	i
